From the supplement of paper PMC7156485
± gives the standard deviation of the averaged measurements.
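Further: TDF denotes transformed human dermal fibroblasts of mesenchymal origin.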

Each molecule was assayed on HCC1569 (assay: cell number relative to DMSO (% of DMSO); higher = more cells (less growth inhibition / toxicity)). Conditions: concentration: 10 µM; 24 h.
Outline: (§1)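 Compounds were applied at 10 µM for 24 h at 37 °C, in triplicate, to HCC1569 and TDF cells. The cells were then fixed and stained for H1.0, and nuclei were counterstained with DAPI. Nuclear H1.0 intensity or cell number is reported relative to the plate control as a percent, taking the median of replicates. Smoothing for positional effects was applied to HCC1569 values only.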
Molecule `CCCCCCCCCCCC1=C(O)C(=O)C=C(O)C1=O` [Embelin] has a cell number of 98.8. With `CC#CC1(O)CCC2C3CCC4=CC(=O)CCC4=C3C(c3ccc(N(C)C)cc3)CC21C` (configuration not stated) [Mifepristone] the cell number was 101 ± 8.2. With `CCCCCC=CCC(O)C=CC=CC=CC(O)CCCC(=O)O` [5(S),12(R)-DIHETE all trans] the cell number was 99.8.

These molecules were tested on TDF in the same assay as above. Conditions: concentration: 10 µM; 24 h.
Outline: as §1
`Cn1cnc2c(NCc3ccccc3)nc(NCCO)nc21` [Olomoucine] was tested, and the cell number was 121. `CCCCCC=CCC=CCCCCCCCC(=O)O` [Linoleic acid] showed a cell number of 101. With `CCCn1c(=O)c2c(ncn2C)n(CCC)c1=O` [1,3-Dipropyl-7-methylxanthine] the cell number was 101. In the case of `CS(=O)(=O)O.CSc1ccc2c(c1)C(N1CCN(C)CC1)Cc1ccccc1S2` (configuration not stated) [Methiothepin mesylate], the cell number is reported as 102. With `CNCCC(Oc1ccc(C(F)(F)F)cc1)c1ccccc1` (configuration not stated) [Fluoxetine] the cell number was 94.1. Molecule `CC(N)(COP(=O)(O)O)C(=O)O` (configuration not stated) [2-methyl-O-phosphonoserine] has a cell number of 102. For `CC1=C(C(=O)O)N2C(=O)C(NC(=O)C(N)C3=CCC=CC3)C2SC1` (configuration not stated) [Cephradine], the cell number was 115. Molecule `CN(C)c1nc(N(C)C)nc(N(C)C)n1` [Altretamine] has a cell number of 108.4 ± 0.31. `C=C(CC)C(=O)c1ccc(OCC(=O)O)c(Cl)c1Cl` [Ethacrynic Acid] gave a cell number of 101. `Cl.Cl.NCCC(=O)NCCc1cnc[nH]1` [Carcinine dihydrochloride] was tested, and the cell number was 107. `CN(Cc1cnc2nc(N)nc(N)c2n1)c1ccc(C(=O)NC(CCC(=O)O)C(=O)O)cc1` (configuration not stated) [Methotrexate] was tested, and the cell number was 86.5. `CSc1nc2ccc3nc(NC(=O)C(c4ccccc4)c4ccccc4)sc3c2s1` gave a cell number of 121. For `COc1ccccc1N1CCN(CCCNc2cc(=O)n(C)c(=O)n2C)CC1.Cl` [Urapidil hydrochloride], the cell number was 102. `CCOC(=O)OC(C)OC1=C(C(=O)Nc2ccccn2)N(C)S(=O)(=O)c2ccccc21` (configuration not stated) [Ampiroxicam] gave a cell number of 94.9. Molecule `CC1Cc2ccccc2N1NC(=O)c1ccc(Cl)c(S(N)(=O)=O)c1` (configuration not stated) [Indapamide] has a cell number of 101. With `CCCC(=O)Oc1ccc2[nH]c(C(=O)c3cc4ccccc4[nH]3)cc2c1` [PDGF Receptor Tyrosine Kinase Inhibitor II] the cell number was 92.3. In the case of `COc1cc2ncnc(Nc3ccc(Cl)cc3F)c2cc1OC.Cl`, the cell number is reported as 102. Molecule `O=C(NCCCN1CCOCC1)c1cnn2c(-c3ccccc3)cc(-c3ccccc3)nc12` has a cell number of 84.3. `CCC=CCC=CCC=CCC=CCC=CCCCC(=O)O` showed a cell number of 102. Work on `CN1CCN(C2Cc3ccccc3Sc3ccc(Cl)cc32)CC1.O=C(O)C=CC(=O)O` (configuration not stated) yielded a cell number of 104. `N=C(N)c1ccc(OCCCCCOc2ccc(C(=N)N)cc2)cc1` [Pentamidine] was tested, and the cell number was 104. `COc1ccc(-c2cc3c(C)nc(N)nc3n(C3CCC(OCCO)CC3)c2=O)cn1` (configuration not stated) was tested, and the cell number was 51. Work on `CN(C)CC(C)(C)CNc1nn2c(-c3ccccc3)nnc2cc1C1CCC1` yielded a cell number of 103. With `S=C(NCc1ccc2c(c1)OCO2)N1CCN(c2ncnc3c2oc2ccccc23)CC1` the cell number was 72.6. Molecule `CC1=C(C)C(=O)C(CCCCC#CCCCC#CCO)=C(C)C1=O` has a cell number of 85 ± 1.8. Molecule `O=C1c2ccccc2-c2n[nH]c3cccc1c23` [JNK Inhibitor II] has a cell number of 112. With `COc1cc2ccc(=O)oc2cc1O` [Scopoletin] the cell number was 113. `CC(=O)NC(CSCC=C(C)CCC=C(C)C)C(=O)O` (configuration not stated) gave a cell number of 101. In the case of `COc1ccc(CC(N)C(=O)NC2C(CO)OC(n3cnc4c(N(C)C)ncnc43)C2O)cc1` (configuration not stated) [Puromycin], the cell number is reported as 99.2 ± 15. For `CCN1CCN(C(=O)NC(C(=O)NC2C(=O)N3C(C(=O)O)=C(CSc4nnnn4C)CSC23)c2ccc(O)cc2)C(=O)C1=O` (configuration not stated) [Cefoperazone acid], the cell number was 103. `Nc1ccc(S(=O)(=O)Nc2ncccn2)cc1` [Sulfadiazine] gave a cell number of 108. For `CC(F)(F)CN1CCOc2c(nn(-c3ccccc3Cl)c2-c2ccc(Cl)cc2)C1=O`, the cell number was 101. `C[N+](C)(CCCCCC[N+](C)(C)CCCN1C(=O)c2cccc3cccc(c23)C1=O)CCCN1C(=O)c2cccc3cccc(c23)C1=O.[Br-].[Br-]` was tested, and the cell number was 101. For `CC(=O)C1(O)CCC2C3CCC4=CC(=O)CCC4(C)C3CCC21C` (stereo not drawn) [17alpha-hydroxyprogesterone], the cell number was 98.3.
